These results are taken from PubChem BioAssay.
Note: test concentration not given here.

The first assay in a line: JC-1 mitochondrial signal, unstimulated myeloma cells – cell-based, JC-1 fluorescence, RPMI8226, 24 h, 100 nL compound, profiling panel (AID 1169). The note with it: JC-1 mitochondrial potential fluorescence, higher = more signal.
With `CN(C)C(=O)[C@]1(CCC(=O)OC(C)(C)C)N=C(c2ccc(OCCCO)cc2)O[C@@H]1c1ccccc1`, the z-score is -0.368.
In turn, `COCCOC(=O)N1C(=O)[C@@]2(c3cc(C#CC4(O)CCCCCC4)ccc31)[C@H](C(N)=O)[C@H]1C(=O)O[C@H](c3ccccc3)[C@H](c3ccccc3)N1[C@@H]2c1ccccc1OCCO` displayed a z-score of -1.17.
Take `CC(CO)N1C(=O)[C@@H]2C3C(=O)OCCC/C=C\[C@H]3OC23C=CCN(Cn2nnc4ccccc42)C(=O)[C@@H]13` (stereo partly drawn): the z-score was 0.222.
Turning to `COC(=O)[C@@]1(Cc2ccc(OC)cc2)[C@H]2c3cc(C(=O)N(C)C)n(CCc4c[nH]c5ccc(O)cc45)c3C[C@H]2CN1C(=O)c1ccccc1`, the z-score is -0.564.
Still for that read-out and setting: the same measure for `O=c1cccc(-c2cccc(Cl)c2)o1`: 0.86; for `O=C1O[C@H](c2ccccc2)[C@H](c2ccccc2)N2[C@H]1[C@@H](C(=O)O)[C@]1(C(=O)Nc3ccccc31)[C@H]2c1ccc(O)cc1`: 0.73; for `COCCOC(=O)N1C(=O)[C@@]2(c3ccccc31)[C@H](C(=O)N1CCN(c3ncccn3)CC1)[C@H]1C(=O)O[C@H](c3ccccc3)[C@H](c3ccccc3)N1[C@@H]2c1ccc(OCCO)cc1`: -0.459.
With `CCOC(=O)C1=C[C@@H](c2ccccc2)N(S(=O)(=O)c2ccc(C)cc2)[C@H]1c1cccc(Cl)c1`, the z-score amounted to 0.754.
Regarding `O=C1c2ccccc2[C@](Cc2ccccc2I)(C(=O)NCCN2CCOCC2)[C@H](c2ccc(CO)cc2)N1Cc1ccccc1`, the z-score was determined as 0.231.
The compound `O=C(O)[C@H]1C[C@H]2C(=O)N3CCC[C@H]3C(=O)N2[C@H]1c1cccc(OCCO)c1` came in with a z-score of -0.77.

Another assay can be described thus: JC-1 mitochondrial signal, unstimulated MM1S myeloma – cell-based, JC-1 fluorescence, 24 h, 100 nL compound, profiling panel (AID 1170). As to conditions: MM1S mitochondrial potential, higher = more signal.
In turn, `O=C1C[C@]2(c3ccc([N+](=O)[O-])cc3)C(=O)N(Cc3ccccc3)c3cc(CO)ccc3[C@H]2N1CC12CC3CC(CC(C3)C1)C2` gave a z-score of -1.02.
The same measure, in the same setting: the same measure for `Cc1c(NC(=O)/C(C#N)=C/C=C/c2ccc(N(C)C)cc2)c(=O)n(-c2ccccc2)n1C`: 1.64; for `COCCOC(=O)N1C(=O)[C@@]2(c3ccccc31)[C@H](c1ccc(OCCO)cc1)N1[C@H](c3ccccc3)[C@H](c3ccccc3)OC(=O)[C@H]1[C@@H]2C(=O)Nc1nc2ccccc2s1`: -1.36.
Still for that read-out and setting: the same measure for `COCCCNC(=O)[C@@]1(Sc2ccc(C)cc2)CC(=O)N(Cc2cc(C(F)(F)F)cc(C(F)(F)F)c2)[C@@H]1c1ccc(CO)cc1`: -0.422; for `CCCC[C@@H]1C[C@H]1[C@@H](NC(=O)c1ccccc1)c1ccc(Cl)cc1`: -1.19.
`CC(C)C(CO)N1C(=O)[C@]2(C)C3C(=O)OCCC/C=C\[C@H]3OC23C=CCN(c2ccc(Cl)cc2)C(=O)[C@@H]13` (stereo partly drawn): the z-score was -0.0291.
Consider `COC(=O)[C@@]1(Cc2ccc(OC)cc2)[C@H]2c3cc(C(=O)N4CCCC4)n(CCc4cc5ccccc5[nH]4)c3C[C@H]2CN1C(=O)c1ccccc1`, for which the z-score was -1.1.
In turn, `CCCC[C@@H]1C[C@H]1[C@@H](NC(=O)c1cccnc1)c1ccc(-c2ccccc2)cc1` gave a z-score of -1.13.
Regarding `[N-]=[N+]=Nc1ccccc1[C@@H]1OC(c2ccc(OCCCO)cc2)=N[C@]1(CCS(=O)(=O)c1ccccc1)C(=O)NCCN1CCOCC1`, the z-score is -1.2.
On to `C[C@@H](OCc1ccccc1)C1NC(=O)[C@@]23C(=O)N[C@@H](Cc4ccccc4)C2[C@H](C)[C@@]2(C)O[C@H]2C3/C=C/C/C=C\CNC(=O)CNC1=O` (stereo partly drawn), for which the z-score was 0.146.
The same measure, in the same setting: to `C=C(CCCC)/C(=C/C[C@@H](OC(=O)c1ccncc1)c1cccc(OCCO)c1)c1cnc2ccccc2c1` belongs 0.117; to `CC(=O)n1cc(C(O)C2C=CC3C(=O)N(c4ccccc4)C(=O)C3N2Nc2ccccc2)c2ccccc21` (stereo not drawn), -0.969.
Take `C=CCN1C(=O)[C@]2(CC=C)N=C(c3ccc(OCCCO)cc3)O[C@@H]2c2ccccc21`: the z-score was -2.38.
Take `CCOC(=O)C[C@H]1[C@H](OC(=O)Cc2ccc3c(c2)OCO3)[C@@H](NC(=O)C2CCCCC2)c2cc(OCCCO)ccc2N1C(=O)c1ccc2ccccc2n1`: the z-score was -0.703.
Turning to `O=C1O[C@@H](c2ccccc2)[C@@H](c2ccccc2)N2[C@@H](c3ccccc3OCCO)[C@]3(C(=O)Nc4ccc(C#CC5=CCCCC5)cc43)[C@@H](C(=O)NC[C@H](O)c3ccccc3)[C@H]12`, the z-score was -2.
`O=C1OCC=C[C@H]2OC34C=CCN(Cn5nnc6ccccc65)C(=O)[C@H]3N(CCCCCCO)C(=O)[C@@H]4[C@@H]12` (stereo partly drawn) had a z-score of -0.467.
In turn, `COCCCNC(=O)[C@]1(Cc2ccccc2N=[N+]=[N-])N=C(c2ccc(OCCCO)cc2)O[C@@H]1c1ccccc1N=[N+]=[N-]` gave a z-score of -2.71.
`CC(C)c1ccc(NN2C(C(O)c3ccco3)C=CC3C(=O)N(c4ccccc4)C(=O)C32)cc1` (stereo not drawn) yielded a z-score of -0.921.
